# The whole screen tested about 290,000 compounds, of which about 3,000 (1%) were called active. Many of the other results were omitted from the sample, so actives are more common in it than they were. A number with no mark means an inactive call. Cut-off read from the data, not from the text of the source: active = inhibition mostly above about 36% (no sharp cut-off); inactive = mostly below about 34%.
# Assay: NOD1 signaling inhibitors, primary screen, cell-based, luminescence, uHTS (AID 1578);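 note: HEK-293T reporter cells stimulated with the NOD1 agonist gamma-tri-DAP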
# Conditions: NOD1-driven NF-kB luciferase reporter cells, at 4 µM, stronger effect = higher value
row,Compound,inhibition
1,O=C(CN1CC[C@@]2(O)CCCC[C@H]2[C@@H]1c1ccc(F)cc1)NCc1ccco1,-15%
2,CCOC(=O)/C(=C\c1ccc(Cl)cc1)c1nc2sc(C)c(C)c2c(=O)[nH]1,58.5%
3,C=CCc1cccc(/C=N/NC(=O)C(C)Nc2ccc(C)cc2)c1O (stereo not given),30.7%
4,COc1ccc(C2NC(=S)NC(O)(C(F)(F)F)C2C(=O)c2cccs2)cc1 (stereo not given),-33.8%
5,COc1ccc([N+](=O)[O-])cc1NC(=S)Nc1ccccc1,4.9%
6,O=C(Cn1c(=O)oc2cc(S(=O)(=O)N3CCCC3)ccc21)N1CCN(c2ccccn2)CC1,-8%
7,CC(C)(C)c1ccc(C(=O)n2cnc3ccccc32)cc1,-13.4%
8,COc1ccc(N(CC(=O)NCc2ccco2)C(=O)CNS(=O)(=O)c2ccc(Cl)cc2)cc1,4.6%
9,CCC(C)NC(=O)CN(c1ccc(OC)cc1)S(=O)(=O)c1ccccc1 (stereo not given),-38.9%
10,Cn1nnnc1SCCNCc1ccccc1OCc1ccccc1Cl,-12.2%
11,CCCn1c(SCC(=O)c2ccc3c(c2)OCCO3)nc2c1c(=O)n(C)c(=O)n2C,-19.8%
12,Cc1ccc(N2CN=c3s/c(=C\c4ccccn4)c(=O)n3C2)cc1,-21.2%
13,C=CCn1c(C)csc1=Nc1ccc(C(=O)O)cc1,-39.1%
14,Cn1c(Cc2ccccc2)nnc1SCC(=O)N1CCN(c2ccccc2)CC1,-14.3%
15,O=C(/C=C/c1ccccc1)NC(=S)Nc1ccc(N2CCOCC2)cc1,-25.8%
16,Cc1ccc(-c2nc(C=Nc3ccc(O)cc3)c(O)o2)cc1,57.6% (active)
17,CCN(CC(=O)NCc1ccc(Cl)cc1)C(=O)/C=C/c1ccc(Cl)c([N+](=O)[O-])c1,-18.8%
18,O=C(Nc1ccc(S(=O)(=O)N2CCCC2)cc1)c1ccc(CN2CCOCC2)cc1,44.6%
19,CCOC(=O)c1c(-c2ccccc2)csc1NC(=O)c1cc(S(=O)(=O)N2CCOCC2)ccc1C,-1.6%
20,CCOc1c(Cl)cc(CNc2nnnn2C)cc1OC,-41.1%
21,O=C(c1ccc(Cl)c(S(=O)(=O)N2CCCCCC2)c1)N1CCCC1,0.4%
22,COc1ccc(CCNC(=O)C2CCN(S(=O)(=O)c3ccc(OC)cc3)CC2)cc1,17.9%
23,O=C(N/N=C/c1ccccn1)c1ccc(Br)cc1,103% (active)
24,CCOC(=O)[C@@H]1[C@H]2COc3cc(OC)ccc3[C@@H]2N2C(=O)N(c3ccc(Br)cc3)C(=O)[C@@]12C,-23.3%
25,Cc1cccc(CN2CCc3c([nH]c4ccccc34)C2)c1,-0.6%

row,Compound,inhibition
1,O=C(N/N=C/c1ccc(N2CCOCC2)cc1)c1ccccn1,0%
2,Cc1cc(C(F)(F)F)nn1CC(=O)NNC(=S)NCC(C)C,-1.1%
3,CN(Cc1ccccc1F)c1nc(-c2cccnc2)nc2ccccc12,25.5%
4,COc1ccc(N(C)C(=O)c2cnc(N3CCN(c4ncccn4)CC3)c3ccccc23)cc1,-20%
5,CN(Cc1ccccc1)c1ncnc(N)c1[N+](=O)[O-],46%
6,O=C(O)/C=C/C(=O)NC1CCS(=O)(=O)C1 (stereo not given),99.9% (active)
7,CN(C)c1ccc(NC(=O)C(=O)C2C(=O)Nc3ccccc32)cc1 (stereo not given),-9.3%
8,COc1ccccc1-c1cnnc(N/N=C/c2ccc(-c3cccc(Br)c3)o2)n1,52.2% (active)
9,CNC(=S)NNC(=O)c1sc2cc(C(F)(F)F)cnc2c1-c1ccccn1,-34.8%
10,CC(C)c1cc(C(=O)N/N=C/c2c[nH]c3ccccc23)n[nH]1,-15.2%
11,O=C(NCCCN1CCCC1=O)[C@H](CSCc1ccccc1)N1Cc2ccccc2C1=O,1.9%
12,C[C@@H]1CC[C@@]2(O[C@H](CCO)C[C@@H](O)[C@@H]2O)O1,-47.3%
13,CCOc1ccc(/C=N/NC(=O)c2ccc(CSc3nc4ccccc4[nH]3)cc2)cc1,66.9% (active)
14,COc1ccc([N+](=O)[O-])cc1NC(=O)CSc1ccc2ccccc2c1,41.3%
15,CCOc1cc2nc(-c3ccc(OC)c(OC)c3)nc(N3CCOCC3)c2cc1OC,-23.5%
16,COc1ccccc1NC(=S)N1CCc2cc(OC)c(OC)cc2C1,-30%
17,CC(=O)Nc1ccc2[nH]c3ccccc3c2c1,-15.1%
18,CCOC(=O)C1(CCCc2ccccc2)CCN(C(=O)c2cnc(C)cn2)CC1,2.2%
19,COc1cc(/C=C2\CC/C(=C\c3cc(OC)c(OC)c(OC)c3)C2=O)cc(OC)c1OC,23%
20,Cc1[nH]nc2c1C(c1ccc3c(c1)OCO3)C(C#N)=C(N)O2 (stereo not given),-33.1%
21,COC(=O)c1cc(=O)n(Cc2ccc3c(c2)OCO3)c(=Nc2ccccc2)s1,73.6% (active)
22,COc1ccc2nc(N3CCCCC3)c(C#N)cc2c1,-123%
23,Cc1cc(C)cc(NCc2ccncc2)c1,-8.1%
24,CC1CC(C)(C)Nc2ccc(N=O)cc21 (stereo not given),41.9% (active)
25,C(=N\Nc1ccccn1)/c1c[nH]c2ccccc12,10.9%

# — PubChem BioAssay AID1578 (Sanford-Burnham Center for Chemical Genomics, 2009)
